# Compounds with a hit are over-represented: about 9.3% of the library has one in this group of screens.
# NPC1 prom act – activators of NPC1 promoter | Huh7 NPC1 promoter luciferase reporter, 24 h | Potency, µM (titrated, usually from 9.22 µM), for the others: at the highest dose activation, actives largely listed as activators | hit rate 2.4% among 320,000 | AID 485313; further: % of control where 0% means no effect; nearly all actives have a fitted effect of over 60% in size
#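 Huh7 reporter cells (NPC1 promoter driving luciferase) are dosed with compound for 24 h at 37 °C, 5% CO2; luciferase detection reagent is then added and luminescence measured after 10 min at ambient temperature.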
# SMN2 splice enh – SMN2 splice variant enhancement; hit rate 2.8% among 210,000; HEK293 SMN2-luciferase splicing reporter, luminescence, 30-36 h; AID 1458; Potency, µM (series often up to 46.1 µM), for the others: top-dose activity change, positive = activation, actives largely listed as activators; further: % of control where 0% means no effect; nearly all actives have a fitted effect of over 55% in size
#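 HEK293 cells carry an SMN2 minigene-luciferase reporter in which exon 7 inclusion puts luciferase in frame. Cells were seeded at 2000 cells/well, attached for 10-12 hours, then exposed to compounds for 30-36 hours at 37C before ONE-Glo luminescence.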
# FLuc modulator – counter-screen for miR-21 project: firefly luciferase inhibitors or activators; Potency, µM (series often up to 57.5 µM), inactives show top-dose activity change, negative = inhibition, hits mostly inhibitors; P08659; hit rate 6.9% among 360,000; purified FLuc, Km substrates, luminescence inhibition;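 further: plate controls were vehicle for no effect and reference inhibitor for full effect; nearly all actives have a fitted effect of over 55% in size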
# Target sequence (P08659 whole entry, looked up): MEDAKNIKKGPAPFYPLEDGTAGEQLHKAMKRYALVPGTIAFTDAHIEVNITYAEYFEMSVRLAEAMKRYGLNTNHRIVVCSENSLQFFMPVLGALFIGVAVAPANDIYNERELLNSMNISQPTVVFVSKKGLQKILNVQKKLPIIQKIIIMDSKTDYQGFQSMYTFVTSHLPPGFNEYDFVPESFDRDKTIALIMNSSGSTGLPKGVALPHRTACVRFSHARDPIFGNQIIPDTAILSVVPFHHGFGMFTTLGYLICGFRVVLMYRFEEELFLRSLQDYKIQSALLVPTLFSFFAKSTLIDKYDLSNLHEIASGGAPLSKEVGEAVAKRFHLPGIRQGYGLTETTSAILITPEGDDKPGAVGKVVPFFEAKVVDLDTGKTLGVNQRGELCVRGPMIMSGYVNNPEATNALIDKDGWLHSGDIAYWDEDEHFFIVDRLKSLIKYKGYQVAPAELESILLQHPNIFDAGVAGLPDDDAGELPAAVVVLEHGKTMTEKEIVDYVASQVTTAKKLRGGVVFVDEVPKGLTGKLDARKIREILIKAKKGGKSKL
#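 Purified P. pyralis luciferase (10nM final) with 10uM D-luciferin and 10uM ATP (Km levels) in 50mM Tris acetate pH 7.5, 10mM Mg acetate, 0.01% Tween-20, 0.05% BSA; qHTS 6-point titration, ~60 µM downward; luminescence read.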
# ELG1 DNA repair – inhibitors of ELG1-dependent DNA repair in HEK293T cells; HEK293T ELG1-luciferase reporter, luminescence, 16 h; DNA damage induced by 5-fluorouridine; Potency, µM (titrated, usually from 46.1 µM), for inactives: top-dose activity change, negative = inhibition, hits mostly inhibitors; hit rate 2.3% among 330,000; AID 504467; further: on the % scale 0 is the no-effect control and ±100 the full control effect; nearly all actives have a fitted effect of over 55% in size
#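 Quantitative HTS, concentration-response format. 2,000 cells/well co-treated with 5-fluorouridine and compound, 16 hr in 5% CO2 at 37 °C; ONE-Glo luminescence read after 30 min.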
# Rab9 promoter act – Rab9 promoter activation; Huh7 Rab9 promoter-luciferase reporter, luminescence, 24 h; Potency, µM (series often up to 9.22 µM), inactives show top-dose activation, negative = inhibition, most hits filed as activators; hit rate 2.8% among 320,000; AID 485297; further: % of control where 0% means no effect; nearly all actives have a fitted effect of over 60% in size
#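 Quantitative HTS format; Huh7 Rab9-luciferase reporter cells (1500/well) receive compound 2 h post-plating, incubate 24 h at 37 °C, then get luciferase reagent for 10 min before luminescence reading.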
# ELG1 genotox – induces genotoxicity in HEK293T cells with luciferase-tagged ELG1; HEK293T ELG1-luciferase reporter, luminescence, 16 h; Potency, µM (titrated, usually from 46 µM), without a hit: at the highest dose activity change, positive = activation, usual class: activators; hit rate 1.3% among 330,000; AID 504466; further: % of control where 0% means no effect; nearly all actives have a fitted effect of over 60% in size
#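 Cells (2,000/well) expressing the ELG1-luciferase fusion are dosed by pin tool and kept 16 hr at 37 °C, 5% CO2. Signal comes from ONE-Glo luciferase reagent after 30 min at room temperature.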
# Active calls of the source: *; ? = inconclusive; · = no result given; [ ] = dose if it differs, or a comment. The call rests on the fitted dose curve; in most records, active means well fitted curve in the direction sought with a large enough effect; inconclusive means small, poorly fitted or top-dose-only effect, or another doubt; inactive means no such curve, though single readings can be large; an effect the other way counts as inactive or inconclusive. Potency means the concentration at half of the fitted maximal effect.
SMILES,NPC1 prom act,SMN2 splice enh,FLuc modulator,ELG1 DNA repair,Rab9 promoter act,ELG1 genotox
Cc1ccc(/C=C2\C(=O)NC(=S)N(c3ccc(F)cc3)C2=O)o1,0%,·,?,12%,-9%,-17%
N[C@H](Cc1c[nH]c2ccccc12)P(=O)(O)O,·,1%[9.22 µM],·,·,·,·
COc1ccc(N=Cc2c(O)n(Cc3ccccc3)c(=S)[nH]c2=O)c(OC)c1,?,·,1.2µM*,?,?,?
O=C(N/N=C/c1c(O)n(C2CCCCC2)c(=S)[nH]c1=O)c1ccccc1O,1%,·,15µM*,?,7%,3%[9.26 µM]
O=C1NC(=O)N(c2ccc3c(c2)OCO3)C(=O)/C1=C\c1ccsc1,-4%,·,24µM*,-3%,2%,-1%
Cc1ccccc1-c1nc(CS(=O)CC(=O)N2CCN(c3cc(Cl)ccc3C)CC2)c(C)o1 (configuration not stated),·,-71%,-4%,·,·,·
CCC(=O)c1ccc(OCC(=O)N2CCN(CC(=O)Nc3ccccc3C(F)(F)F)CC2)cc1,·,·,·,16µM*,·,-6%
COc1ccc(CN2C(=O)NC(=O)/C(=C\c3ccco3)C2=O)cc1,-9%,1%,24µM*,?,-2%,-1%
COc1ccc(N2C(=O)/C(=C/C=C/c3ccccc3[N+](=O)[O-])C(=O)NC2=S)cc1,-1%,-7%,24µM*,13%,1%,-1%
Cc1cccc(N2C(=O)NC(=O)/C(=C\c3ccc(N4CCOCC4)cc3)C2=O)c1,-5%,·,?,-16%,1%,0%
On1ccccc1=S,-24%,·,8.5µM*,?,-36%,-53%
C=CC(=O)OCC(C)C,·,10%,·,·,·,·
O=C(O)C[C@H]1OCC=C2CN3CC[C@@]45C6=CC(=O)C(=O)C([N+](=O)[O-])=C6N[C@H]4[C@H]1[C@H]2C[C@@H]35,·,-15%[9.22 µM],·,·,·,·
COc1cccc(-n2c(=S)[nH]c3ccccc3c2=O)c1,0%,9%,3%,?,2%,7%
CCC(=Nc1cc(OC)ccc1OC)c1c(O)[nH]c(=O)[nH]c1=O,-3%,-9%,3%,6%,-3%,6%
C=CC(C)=O,·,-10%,·,·,·,·
Cc1ccc2nc(N3CCC(C(=O)N4CCC5(CC4)OCCO5)CC3)sc2c1,?,·,12µM*,?,?,0%
CCN=C=NCCCN(C)C,·,-11%[9.22 µM],·,·,·,·
NC(=O)C1CCN(C(=O)CCn2c(=O)oc3ccccc32)CC1,-5%,·,-2%,?,-6%,1%
CCOc1ccc(/C=C/C(=O)C(C(N)=O)=C2SCCS2)cc1,?,-28%,1.7µM*,?,?,8%
CCN(C[C@H]1N[C@@](CC)(C(=O)OC)[C@H]2C(=O)N(Cc3ccccc3)C(=O)[C@@H]12)S(=O)(=O)c1ccc(OC)cc1,·,·,·,?,·,-4%
O=C1NC(=O)N(c2ccc3c(c2)OCO3)C(=O)/C1=C\c1ccc(-c2ccccc2C(=O)O)o1,-4%,·,15µM*,3%,-3%,0%
CCCn1c(=O)n(C)c(=O)c2c(SCC(=O)NC34CC5CC(CC(C5)C3)C4)nc(CC(C)C)nc21,0%,-31%,2%,23µM*,0%,-12%
CN1C(=O)C(=Cc2ccc(SC3CCCCC3)o2)C(=O)N(C)C1=O,-4%,-13%,17µM*,15%,-1%,15%
O=C(Nc1ccc(F)cc1)Oc1ccc[nH]c1=O,17%,·,19µM*,?,8%,12%

# Screens (PubChem BioAssay)
